Screens deposited in PubChem by Broad Institute.
Shown is part of a subset that was picked to be rich in hits.
U2OS ROS induce = cancer cell ROS induction. U2OS ROS induction, H2DCF-DA fluorescence. ROS induction (% of piperlongumine), % at 10 µM. 2% of 46,000 active. AID 624156; in the data active means ROS induction above about 79%, passing the limit was not always enough
Of the large screens only hits and unclear results are named; the others gave an inactive call.

COCCOC(=O)N1C(=O)[C@@]2(c3cc(C#CCC(C(=O)OC)C(=O)OC)ccc31)[C@H](c1ccccc1OCCO)N1[C@H](c3ccccc3)[C@H](c3ccccc3)OC(=O)[C@H]1[C@@H]2C(=O)NC[C@H](O)c1ccccc1	U2OS ROS induce 319.6
c1ccc(-c2nn3c(-c4ccccc4)nnc3c3ccccc23)cc1	none
CCCSc1nc2c([nH]c3ccccc32)c(=O)n1-c1cc(C)cc(C)c1	none
CCN1C(=O)/C(=C/C=C2\CCCN2C)N(c2ccccc2)C1=S	none
COc1ccc(-c2cc(C(F)F)n3ncc(C(=O)Nc4cccc(NC(C)=O)c4)c3n2)cc1	U2OS ROS induce 155
CC1=NOC(=O)/C1=C/c1ccc(N(C)C)cc1	none
COc1ccc(CN(C)C[C@@H]2Oc3c(NC(=O)Nc4ccccc4)cccc3C(=O)N([C@H](C)CO)C[C@H]2C)cc1	none
COc1ccc(-n2cnc3cc(NCc4ccccc4O)ccc32)cc1	none
CC(C)NC(=O)c1ccccc1N	none
C[C@H](CO)N1C[C@H](C)[C@H](CN(C)Cc2ccc(Oc3ccccc3)cc2)Oc2c(NC(=O)C3CCCCC3)cccc2C1=O	none
COCCOC(=O)N1C(=O)[C@@]2(c3cc(C#CCNC(N)=O)ccc31)[C@H](c1ccccc1OCCO)N1[C@H](c3ccccc3)[C@H](c3ccccc3)OC(=O)[C@H]1[C@@H]2C(N)=O	none
C[C@H]1CN([C@@H](C)CO)C(=O)Cc2cc(NC(=O)c3ccncc3)ccc2O[C@H]1CN(C)S(=O)(=O)c1ccc(Cl)cc1	none
C[C@H](CO)N1C[C@H](C)[C@@H](CN(C)Cc2ccc(-c3ccccc3)cc2)Oc2c(NC(=O)C3CC3)cccc2C1=O	U2OS ROS induce 173
C[C@@H]1CN([C@@H](C)CO)C(=O)c2cc(N(C)C)ccc2O[C@@H]1CN(C)Cc1ccc(-c2ccccc2)cc1	none
C=CCN1C(=O)[C@@]2(O[C@@H](CCn3cc(CCO)nn3)[C@H]([Si](C)(C)c3ccc(OC)cc3)[C@H]2C)c2cc(N3CCOC3=O)ccc21	none
CSc1c(-c2ccc(Cl)cc2)[nH]c2ccccc12	none
CNC(=O)c1ccc(C(C)(C)C)cc1	none
C[C@@H]1CN([C@H](C)CO)C(=O)Cc2cc(NS(=O)(=O)c3ccccc3)ccc2O[C@@H]1CN(C)Cc1ccc(Oc2ccccc2)cc1	none
NC(=O)[C@]1(CCS(=O)(=O)c2ccccc2)N=C(c2ccc(OCCCO)cc2)O[C@@H]1c1ccccc1	none
C=CC[C@@]12N=C(c3ccc(OCCCO)cc3)O[C@@H]1c1ccccc1CN(Cc1ccccc1)C2=O	none
CCOC(=O)c1ccc2nc(C(F)(F)F)nc(NCc3ccc(Cl)cc3)c2c1	none
CCCc1cc2c(cc1NC(=O)C(C)(C)C(=O)Nc1cc3c(cc1CCC)OCO3)OCO2	none
CCOC(=O)c1nc(N)c(=O)n(-c2ccc(Cl)cc2)n1	none
CCC(C)n1c(SCc2ccccc2Cl)nc2ccsc2c1=O (configuration not stated)	none
COc1ccc([Si](C)(C)[C@@H]2[C@@H](CCn3cc([C@H](O)c4ccccc4)nn3)O[C@]3(C(=O)N(c4ccccc4)c4ccccc43)[C@H]2C)cc1	none
O=C(O)c1cccc(Nc2nc(Nc3ccccc3)nc(N3CCCC3)n2)c1	U2OS ROS induce 150
CC(C)CCNC(=O)c1ccc2c(c1)N(Cc1ccccc1)CCS2	none
C[C@@H]1CN([C@@H](C)CO)C(=O)c2cc(NC(=O)C3CC3)ccc2O[C@@H]1CN(C)Cc1ccc(Oc2ccccc2)cc1	none
C[C@H]1CN([C@@H](C)CO)C(=O)c2cccc(NC(=O)C3CCOCC3)c2O[C@H]1CN(C)Cc1ccc(-c2ccccc2)cc1	none
Cc1occc1C(=O)Nc1ccc(F)c(F)c1	none
C[C@H]1CN([C@@H](C)CO)C(=O)Cc2cc(NC(=O)Nc3ccc(C(F)(F)F)cc3)ccc2O[C@H]1CN(C)S(=O)(=O)c1ccc(F)cc1	none
O=C(Cc1ccccc1)NN(c1ccccc1)c1ccccc1	none
C[C@@H]1CN([C@H](C)CO)C(=O)c2cc(NC(=O)C3CC3)ccc2O[C@H]1CN(C)C(=O)Nc1ccc(C(F)(F)F)cc1	none
Cc1ccc(S(=O)(=O)N(C)C[C@H]2Oc3ccc(NC(=O)Nc4ccccc4)cc3CC(=O)N([C@@H](C)CO)C[C@@H]2C)cc1	U2OS ROS induce 123
COc1ccc(C#Cc2cnc3c(c2)C(=O)N([C@H](C)CO)C[C@H](C)[C@H](CN(C)C(=O)Nc2ccccc2)O3)cc1OC	none
CCn1c(=O)cc(N2CCN(c3ccccc3)CC2)[nH]c1=O	none
Cc1ccc2c(C)nc(NC3=NC(C(=O)Nc4ccc(Cl)c(Cl)c4)CC(=O)N3)nc2c1 (configuration not stated)	none
c1ccc2cc(OCCN3CCOCC3)ccc2c1	none
Cc1[nH]c2ccccc2c1SCc1nnc(SCc2ccc(Cl)cc2)n1C	none
C=CCNC(=O)[C@H]1[C@@H]2C(=O)O[C@@H](c3ccccc3)[C@@H](c3ccccc3)N2[C@@H](c2ccccc2OCCO)[C@]12C(=O)N(C(=O)OCCOC)c1ccc(C#CCC(C(=O)OC)C(=O)OC)cc12	U2OS ROS induce 178.5
S=C(Nc1ccccc1)N1CCC(c2ccccc2)=N1	none
Cc1cccc2c1nc1s/c(=C/c3cn[nH]c3-c3ccccc3)c(=O)n12	none
CC(=O)Nc1cc(C(=O)NCCN(C)C)ccc1Sc1ccc(C)cc1	none
COc1ccc(CNC(=O)c2cc(=O)[nH]c3ccc(S(=O)(=O)N4CCCCC4C)cc23)cc1 (configuration not stated)	none
COc1cccc(S(=O)(=O)N(C)C[C@@H]2Oc3ncc(C#Cc4ccc(F)cc4)cc3C(=O)N([C@H](C)CO)C[C@@H]2C)c1	U2OS ROS induce 103
Cc1c(C(=O)O)oc2ccc(S(=O)(=O)NCCC(C)C)cc12	none
COc1ccc(C#Cc2cnc3c(c2)C(=O)N([C@H](C)CO)C[C@H](C)[C@H](CN(C)C(=O)Nc2cccc4ccccc24)O3)cc1OC	U2OS ROS induce 148
CC1CCc2sc3ncnc(NCCN4CCOCC4)c3c2C1 (configuration not stated)	U2OS ROS induce 80
O=C(CSCc1cnn(-c2ccccc2)c1-n1cccc1)N1CCN(c2ccc(F)cc2)CC1	none
Cc1ccc(NC(=O)CSc2nc3c(c(=O)n2CCc2ccccc2)SCC3)cc1Cl	none
O=C1N(CCS(=O)(=O)c2ccccc2)Cc2ccccc2[C@H]2OC(c3ccc(OCCCO)cc3)=N[C@@]12Cc1ccccc1	U2OS ROS induce 117
Nc1c(C(=O)NCCC2=CCCCC2)nnn1-c1cccc(C(F)(F)F)c1	none
C=CCN1Cc2ccccc2[C@@H]2OC(c3ccc(OCCCO)cc3)=N[C@]2(CC=C)C1=O	none
Cc1cccc(C(=O)NCCCn2ccnc2)c1	none
Cc1ccc(-c2cc(C(F)F)n3ncc(C(=O)NCc4cn(C)nc4C)c3n2)cc1	U2OS ROS induce 135
COc1cc(O)c2c(=O)c(OC)c(-c3ccc(OC)c(OC)c3)oc2c1	none
O=C1NCCN/C1=C/C(=O)c1ccc(Br)cc1	none
CCCNC(=O)c1[nH]c2ccccc2c1Sc1ccc(C)cc1	none
C=CCn1c(=N)c(C#N)cc2c(=O)n3ccccc3nc21	none
O=c1c2sccc2nc(SCc2ccccc2)n1CCc1ccccc1	none
C=CCN1Cc2ccccc2[C@@H]2OC(c3ccc(OCCCO)cc3)=N[C@]2(Cc2ccccc2)C1=O	none
C=CCN1C(=O)[C@@]2(O[C@@H](CCn3cc([C@H](O)c4ccccc4)nn3)[C@H]([Si](C)(C)c3ccc(OC)cc3)[C@H]2C)c2cc(N3CCOC3=O)ccc21	none
COCCOC(=O)N1C(=O)[C@@]2(c3cc(C#CCC(C(=O)OC)C(=O)OC)ccc31)[C@H](c1ccc(OCCO)cc1)N1[C@H](c3ccccc3)[C@H](c3ccccc3)OC(=O)[C@H]1[C@@H]2C(=O)N1CCN(c2ncccn2)CC1	U2OS ROS induce 112.0
COC(=O)c1cc2c(s1)-c1cc(Cl)ccc1SC2	none
O=C(NCc1ccccn1)/C(=C/c1ccccc1Cl)c1ccccc1	none
C[C@@H]1CCCCO[C@@H](CN(C)C(=O)CCCN(C)C)[C@@H](C)CN([C@H](C)CO)C(=O)c2cc(NS(=O)(=O)c3ccc(F)cc3)ccc2O1	none
C[C@@H]1CN([C@@H](C)CO)C(=O)c2cccc(NC(=O)C3CCOCC3)c2O[C@@H]1CN(C)Cc1ccc(Oc2ccccc2)cc1	none
Cc1noc(C)c1S(=O)(=O)Nc1cccc2c1O[C@@H](CN(C)Cc1ccc(Oc3ccccc3)cc1)[C@@H](C)CN([C@H](C)CO)C2=O	none
COc1ccc(C#Cc2cnc3c(c2)C(=O)N([C@H](C)CO)C[C@H](C)[C@H](CN(C)C(=O)Nc2ccc(F)cc2)O3)cc1OC	none
Cc1c2cnn(CC(=O)NC(C)c3ccc4c(c3)OCCO4)c(=O)c2c(C)n1Cc1ccc(F)cc1 (configuration not stated)	none
COC(=O)C1=C(C)Nc2ncnn2C1c1ccc(OCC(=O)N2CCOCC2)c(OC)c1 (configuration not stated)	none
COCCOC(=O)N1C(=O)[C@@]2(c3ccccc31)[C@H](c1ccccc1OCCO)N1[C@H](c3ccccc3)[C@H](c3ccccc3)OC(=O)[C@H]1[C@@H]2C(=O)N1CCCCCCC1	U2OS ROS induce 103.4
Cc1ccc(S(=O)(=O)Nc2cccc3c2O[C@H](CN(C)Cc2ccc(Oc4ccccc4)cc2)[C@H](C)CN([C@H](C)CO)C3=O)cc1	U2OS ROS induce 125
CC(=O)N1/C(=C/c2ccc(N(C)C)cc2)C(=O)c2ccccc21	U2OS ROS induce 151
C[C@H](c1ccccc1)N1C[C@@H](CO)OC1=O	none
CC(C)(C)OC(=O)CC[C@]12N=C(c3ccc(OCCCO)cc3)O[C@H]1c1ccccc1CN(Cc1ccccc1)C2=O	none
C[C@H]1CN([C@@H](C)CO)C(=O)Cc2cc(NS(=O)(=O)c3ccccc3)ccc2O[C@H]1CN(C)Cc1ccc(Oc2ccccc2)cc1	none
COc1ccc([Si](C)(C)[C@H]2[C@H](CCO)O[C@@]3(C(=O)N(Cc4ccccc4)c4ccc(NC(C)=O)cc43)[C@@H]2C)cc1	none
C/C=C/[C@@H](CCn1cc([C@H](O)c2ccccc2)nn1)[Si](C)(C)c1ccc(OC)cc1	none
C=CCN1C(=O)[C@@]2(O[C@@H](CCO)[C@H]([Si](C)(C)c3ccc(OC)cc3)[C@H]2C)c2cc(NC(C)=O)ccc21	U2OS ROS induce 106
CCc1ccc(Oc2c(C(F)(F)F)oc3c(CN4CCCCC4)c(O)ccc3c2=O)cc1	none
OCCCNc1ncnc2scc(-c3ccccc3)c12	none
C[C@@H]1CN([C@H](C)CO)C(=O)Cc2cc(NC(=O)Cc3cn(C)c4ccccc34)ccc2O[C@@H]1CN(C)Cc1ccc(-c2ccccc2)cc1	U2OS ROS induce 109.1
O=C(c1ccccc1)N1Cc2ccccc2[C@H]2OC(c3ccc(OCCCO)cc3)=N[C@@]2(Cc2ccccc2)C1=O	none
